Screening data: PubChem BioAssay, National Center for Advancing Translational Sciences (NCATS)
IMPase cell inh: cell-permeable inhibitors of inositol monophosphatase (IMPase); CHO-M1 cells, IP1 accumulation, HTRF TR-FRET ratio; AID 901; 120,000 tested, under 10 active; P97697; inhibition (IP1 accumulation), % at 46.1 µM; active = well fitted curve in the direction sought with a large enough effect in the signal ratio, not every such curve was filed as active; inconclusive = small, poorly fitted or top-dose-only effect, or a change in a side signal; inactive = no such curve, though single readings can be large or run the other way; the % refers to the signal ratio;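 also: cells stimulated with carbachol in lithium chloride buffer; plate controls were DMSO basal wells for no effect and reference inhibitor wells for full effect; higher means more IMPase inhibition seen as more IP1 and lower FRET ratio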
Target sequence (P97697 whole entry, looked up): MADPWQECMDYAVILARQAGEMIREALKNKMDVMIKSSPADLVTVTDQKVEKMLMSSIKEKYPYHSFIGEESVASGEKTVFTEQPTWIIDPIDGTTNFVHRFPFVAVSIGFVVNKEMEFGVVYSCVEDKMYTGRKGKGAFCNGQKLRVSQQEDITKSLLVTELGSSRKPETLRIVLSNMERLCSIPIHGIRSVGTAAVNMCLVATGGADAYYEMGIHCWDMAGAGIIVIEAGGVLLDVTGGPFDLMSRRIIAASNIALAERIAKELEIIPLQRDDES
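Measured: the HTRF emission ratio (665/620 nm) plus the 620 nm donor channel, each fitted to the Hill equation to give AC50. Cells were CHO-M1 given compounds up to 46 uM and a 30 min carbachol stimulation at 37C.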
IMPase Li inh: IMPase inhibition in cells with lithium potentiation | CHO-M1 cells, IP1 TR-FRET (IP-One), carbachol + lithium | Potency, µM (doses to about 59.4 µM), for the others: at the top dose activity, negative = IMPase inhibition, hits mostly inhibitors | 0.35% of 210,000 active | AID 1457;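 also: IP1 builds up when IMPase is blocked and the TR-FRET signal falls; potency is read from the fitted curve at half-maximal effect; plate controls were basal vehicle for no effect and high inhibitor control for full effect; nearly all actives have a fitted effect of over 50% in size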
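Lithium-sensitised IP1 accumulation assay; M1-expressing CHO cells treated 30 min at 37C with compound. Competitive antibody detection by time-resolved FRET followed a 10 min room-temperature lysis step.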
NPSR antagonist: neuropeptide S receptor (human) antagonism, cAMP. Q6W5P4. CHO-NPSR cells, cAMP TR-FRET, antagonist mode. 1% of 220,000 active. Potency, µM (top dose mostly 38.3 µM), for the others: top-dose activity change, negative = inhibition, hits mostly inhibitors. AID 1461; also: potency is read from the fitted curve at half-maximal effect; nearly all actives have a fitted effect of over 50% in size
Target sequence (Q6W5P4 whole entry, looked up): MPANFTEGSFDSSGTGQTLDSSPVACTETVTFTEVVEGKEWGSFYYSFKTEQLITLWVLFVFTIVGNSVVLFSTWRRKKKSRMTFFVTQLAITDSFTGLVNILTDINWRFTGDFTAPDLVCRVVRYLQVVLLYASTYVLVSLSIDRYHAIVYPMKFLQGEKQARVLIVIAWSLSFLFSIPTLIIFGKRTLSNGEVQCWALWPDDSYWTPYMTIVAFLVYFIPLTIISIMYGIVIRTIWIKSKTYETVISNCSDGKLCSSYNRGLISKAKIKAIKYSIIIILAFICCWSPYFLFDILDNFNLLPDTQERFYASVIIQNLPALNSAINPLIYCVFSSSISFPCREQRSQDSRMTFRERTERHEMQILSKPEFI
ALDH1A1 block: blocks purified human ALDH1A1 activity; P00352; Purified ALDH1A1, NADH fluorescence, propionaldehyde substrate; Potency, µM (highest dose often 75.3 µM), without a hit: at the top dose activity, negative = inhibition, usual class: inhibitors; 7.3% of 220,000 active; AID 1030; active = well fitted inhibition curve with a large enough effect, not every such curve was filed as active; inconclusive = small, poorly fitted or top-dose-only effect, or another doubt; inactive = no such curve, though single readings can be large or run the other way;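 also: potency is read from the fitted curve at half-maximal effect; plate controls were no enzyme wells and a reference inhibitor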
HPGD inh: inhibitors of human 15-hydroxyprostaglandin dehydrogenase (HPGD). P15428. purified HPGD, NADH fluorescence kinetic, PGE2 substrate. Potency, µM, for the others: at the top dose activity change, negative = inhibition, most hits filed as inhibitors. 4.3% of 150,000 active. AID 894; active = well fitted inhibition curve with a large enough effect, not every such curve was filed as active; inconclusive = small, poorly fitted or top-dose-only effect, or another doubt; inactive = no such curve, though single readings can be large or run the other way; also: potency is read from the fitted curve at half-maximal effect
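NADH formation kinetics: reaction with 30 uM PGE2 and 1 mM NAD+ (final), 20 nM enzyme, Tris-HCl pH 8 with Tween 20, after 15 min compound preincubation at room temperature. Fluorescence change, last versus first of five reads.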
12-hLO inh: 12-hLO (ALOX12) enzyme inhibition; purified 12-hLO, xylenol orange hydroperoxide absorbance; Potency, µM (doses to about 57.1 µM), for inactives: at the top dose activity change, negative = inhibition, usual class: inhibitors; 0.12% of 150,000 active; also: potency is read from the fitted curve at half-maximal effect; nearly all actives have a fitted effect of over 55% in size
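150 nM 12hLO, 25 mM Hepes pH 7.0 + 0.01% Triton X-100; cpd preinc 15 min RT; 40 uM arachidonic acid, 30 min RT; Fe-XO 30 min; A573/A405 ratio as read-out.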
Numbers without * were called inactive; ? = inconclusive; . = not tested or not shown; ! = a repeat was not active; [ ] = remark or other dose. Only some compounds are listed: those with a hit (about 8.9% of all), similar ones and a draw of the others. Unless noted, calls follow the shape of the dose curve; as a rule, active = well fitted curve in the direction sought with a large enough effect; inconclusive = small, poorly fitted or top-dose-only effect, or another doubt; inactive = no such curve, though single readings can be large; an effect the other way counts as inactive or inconclusive. Unless noted, % is scaled to controls: 0 for no effect and ±100 for the full control effect.

SMILES	IMPase cell inh	IMPase Li inh	NPSR antagonist	ALDH1A1 block	HPGD inh	12-hLO inh
Cc1ccc(Cn2nnc3c(=O)n(CC(=O)N4CCCc5ccccc54)cnc32)cc1	-7	8%	-9%	3%	-16%	5%
O=C(/C=C/c1cc([N+](=O)[O-])ccc1OC(F)F)NCc1ccc(Cl)cc1	-14	-2%[38.3 µM]	-21%[46.1 µM]	-4%	-4%	-8%
Oc1c(C=NCc2ccc(F)cc2)[nH]c2ccc(Br)c(Cl)c12	-11	12%[38.3 µM]	1%[46.1 µM]	4.5µM*	?	-8%
Cc1cccc2sc(NC(=O)C3=NN(c4ccccc4)C(=O)CC3)nc12	7	-20%	18%	-7%	-8%	-6%
CC(=O)c1cccc(NC(=O)c2ccc(NS(=O)(=O)c3c(C)noc3C)cc2)c1	-5	-30%[38.3 µM]	4%[46.1 µM]	?	-13%	-2%
O=C(O)c1sc2cccc(Cl)c2c1Cl	.	7%	28%	2%	.	.
CCOC(=O)c1sc(NC(=O)CSc2nc(C)cc(C)c2C#N)c(C#N)c1C	7	-7%[38.3 µM]	-10%[46.1 µM]	?	-29%	10%
CCCCCCOC(=O)C(C#N)c1nc2ccccc2nc1N1CCN(C)CC1 (stereo unspecified)	-6	12%[38.3 µM]	?	?	-18%	-18%
S=c1[nH]c(-c2ccccc2)cs1	.	-2%	-38%	3.5µM*	.	.
Nc1nc(SCC(=O)N2CCCCCC2)[nH]c(=O)c1NC(=O)c1ccco1	.	2%	-5%	4%	.	.
Cc1ccccc1-c1nc2ccccc2c(=O)n1/N=C/c1ccccc1[N+](=O)[O-]	12	35%[38.3 µM]	-27%[46.1 µM]	14µM*	22µM*	-30%
Cc1ccc(S(=O)(=O)/N=C2/NC(=O)/C(=C/c3ccc(Br)o3)S2)cc1	.	5%	-19%	-11%	14µM*	?
COc1ccc2c(C=O)cn(C)c2c1	.	2%	-18%	2.2µM*	.	.
Cn1cnc2cc(OC(=O)c3ccccc3)ccc21	-7	11%[38.3 µM]	0%[46.1 µM]	-9%	-7%	0%
O=C(Nc1ccc(Oc2ccc(NC(=O)C3CCCO3)cc2)cc1)C1CCCO1 (stereo unspecified)	-3	-2%[38.3 µM]	-8%[46.1 µM]	?	1.4µM*	-1%
O=C(c1c[nH]c(C(=O)N2CCN(Cc3ccccc3)CC2)c1)C1CCCCC1	.	15%	-29%	7.9µM*	.	.
CCOCC(=O)Nc1nnc(C2CCCCC2)s1	-1	1%[38.3 µM]	0%[46.1 µM]	19µM*	-25%	1%
CN1CCc2c(n(CC(O)CN(CCO)CCO)c3ccccc23)C1=O (stereo unspecified)	.	2%	20%	0%	.	.
COCCNC(=O)c1cnn2c1NC(c1ccco1)CC2C(F)(F)F (stereo unspecified)	0	9%	7%[46.1 µM]	?	25µM*	-1%
CCOC(=O)c1c(N2C(=O)C=CC2=O)sc(C)c1C	-14	23%	?	0.5µM*	2µM*	-29%
COc1ccc(C(=S)N2CCN(c3cccc(Cl)c3)CC2)c(OC)c1	.	17%	-19%	20µM*	.	.
CS(=O)(=O)N(CC(=O)NCc1ccco1)c1ccc(OCc2ccccc2)cc1	.	1%	-5%	19µM*	.	.
Cn1c(=NC(=O)COc2ccccc2)sc2cccc(F)c21	.	.	-24%	.	.	.
Cc1ccccc1Nc1cc(=O)oc2ccccc12	3	46%[38.3 µM]	-8%[46.1 µM]	14µM*	-20%	-6%
C=CSc1sc(Cl)c(N(CC)CC)c1[N+](=O)[O-]	.	2%	-27%	16µM*	.	.
SMILES	IMPase cell inh	IMPase Li inh	NPSR antagonist	ALDH1A1 block	HPGD inh	12-hLO inh
COC(=O)CSc1nc2c(c(=O)[nH]c(=O)n2C)n1CCC(C)C	-5	-2%	-11%[46.1 µM]	?	0%	0%
CC(=O)Nc1ccc2c(c1)C(=O)c1ccccc1C2=O	-6	-4%[38.3 µM]	-5%[46.1 µM]	3.5µM*	-4%	-6%
CC(CCc1ccccc1)NC(=O)CN1CCN(Cc2ccccc2)C1=O (stereo unspecified)	9	-6%[38.3 µM]	?	-3%	-2%	-2%
O=c1[nH]c2ccc(NC(=S)Nc3ccc(Cl)cc3)cc2[nH]1	0	26%[38.3 µM]	0%[46.1 µM]	7%	-6%	2%
Cc1ccc(/C=N/n2c(-c3ccc(Cl)cc3)n[nH]c2=S)s1	.	6%	9%	4%	.	.
Cc1ccc(-c2nnc(N3CCN(C(=O)c4ccco4)CC3)c3ccccc23)cc1	5	12%[38.3 µM]	?	14µM*	-15%	-4%
O=[N+]([O-])c1ccccc1OCCCNCc1ccccc1	.	1%	-2%	-11%	.	.
CCOC(=O)C1=C(CSc2nc3c(cc2C#N)CN(C)CC3)OC(N)=C(C#N)C1c1ccc(F)cc1 (stereo unspecified)	2	3%[38.3 µM]	-26%[46.1 µM]	?	-31%	-21%
CCc1nnc(NC(=O)CCNC(=O)c2ccccc2Cl)s1	.	3%	9%	2%	.	.
Cc1ccc(C(=O)N2c3ccccc3N(Cc3ccccc3)C(=O)C2(C)C)cc1	11	24%[38.3 µM]	?	2%	-12%	-13%
COc1cc(NS(=O)(=O)c2ccc(NC(=S)NC(=O)c3sc4ccccc4c3Cl)cc2)nc(OC)n1	?	-17%	-31%	11µM*	25µM*	-1%
COc1cc(C(c2c(C)[nH][nH]c2=O)c2c(C)[nH][nH]c2=O)ccc1OS(=O)(=O)c1ccccc1	-2	21%[38.3 µM]	2%[46.1 µM]	1.6µM*	-8%	-3%
Cc1cc(N2C(=O)C3CC=CCC3C2=O)cc(C)c1Br (stereo unspecified)	7	14%	?	?	-11%	-8%
COc1cc(SSc2cc(OC)cc([N+](=O)[O-])c2N)c(N)c([N+](=O)[O-])c1	.	.	3.2µM*	.	.	.
NS(=O)(=O)c1ccc(NC(=O)N2c3ccccc3Sc3ccccc32)cc1	2	1%[38.3 µM]	?	4%	-9%	16µM*
Cc1cccc(Nc2cc(Cl)nc(SCC(=O)O)n2)c1C	-3	-2%	.	10µM*!	25µM*!	1%
COc1cc(C2CC(=O)N3CN(c4ccccc4C)CSC3=C2C#N)cc(OC)c1OC (stereo unspecified)	-4	-27%[38.3 µM]	-10%[46.1 µM]	2.8µM*	28µM*	?
